{"source": "PubChem BioAssay (Tox21)", "note": "Activity calls are given as the source filed them. Calls follow the shape of the dose curve; as a rule, active = well fitted activation curve with a large enough effect in the repeat runs; inconclusive = weak or mixed curves; inactive = flat fitted curve, though single readings scatter. % is scaled to controls: 0 for no effect and ±100 for the full control effect.", "data": [{"assay": "Caspase-3/7 induction in CHO-K1 cells by small molecules, qHTS assay (AID 1346980); also: nearly all actives have a fitted effect of over 15% in size", "settings": "CHO-K1 caspase-3/7 induction, Caspase-Glo luminescence, 17 h; series mostly up to 92.4 µM; caspase-3/7 activation: at the top concentration", "from_the_text": "National Center for Advancing Translational Sciences [NCATS]\nNIH Chemical Genomics Center [NCGC]\nU.S. Environmental Protection Agency [EPA]\nNational Institutes of Environmental Health Sciences [NIEHS]\nNational Toxicology Program [NTP]\nApoptosis is a process of programmed cell death and plays a central role in the development of multicellular organisms. It is a highly regulated process and induces cell death by activating caspases, which are the members of cysteine aspartic acid-specific protease (caspase) family. Caspases involved in apoptosis are classified by their mechanism of action as initiator caspases (caspase-2, -8, -9 and -10) and executioner caspases (caspase-3, -6, and -7). Inhibition of apoptosis results in number of cancers, autoimmune diseases, inflammatory diseases and viral infection. To identify small molecule compounds that induce apoptosis, a homogeneous, luminescent Caspase-Glo 3/7 assay was used. Wild type CHO-K1 cells were used to screen Tox21 libraries for identifying caspase-3/7 activity inducers.\nCHO-K1 cells were dispensed at 1,500 per well in 5uL of culture medium into white solid bottom 1536-well plates (Corning Life Sciences, Corning, NY) using a Multidrop Combi (Thermo Scientific, Waltham, MA) dispenser. The assay plates were incubated at 37 C and 5% CO2 for 5hr, and then 23nL of compounds dissolved in DMSO and positive control were transferred using a Pintool station (Wako, San Diego, CA). The assay plates were incubated at 37C and 5% CO2 for 17hr. For caspase-3/7 activity read, 4uL of Caspase-Glo 3/7 reagent (Promega Corporation, Madison, WI) was added to each well of the assay plates using Flying Reagent Dispenser (FRD, Aurora Discovery, San Diego, CA) and incubated the assay plates at room temperature for 30min. The luminescence signal was quantified using a ViewLux plate reader (Perkin Elmer, Shelton, CT).", "values": [{"smiles": "CC(C)(C)c1ccc(C(=O)CCCCl)cc1", "caspase-3/7 activation": "-1.09% [at 42.5 µM] (inactive)"}, {"smiles": "C=CCn1cc[n+](C)c1", "caspase-3/7 activation": "0.207% (inactive)"}, {"smiles": "NC[C@H]1O[C@H](O[C@H]2[C@H](O)[C@@H](O[C@H]3O[C@H](CO)[C@@H](O)[C@H](N)[C@H]3O)[C@H](N)C[C@@H]2N)[C@H](N)[C@@H](O)[C@@H]1O", "caspase-3/7 activation": "-0.57% [at 19 µM] (inactive)"}, {"smiles": "COc1ccccc1N1CCN(CC(O)COc2cc(OC)c(OC)c(OC)c2)CC1", "note": "(stereo not given)", "caspase-3/7 activation": "-0.248% [at 42.5 µM] (inactive)"}, {"smiles": "C=CCOC(=O)CCCCCCCC", "caspase-3/7 activation": "0.566% (inactive)"}, {"smiles": "CC(=O)c1ccc(O)c(C(N)=O)c1", "caspase-3/7 activation": "0.946% [at 42.5 µM] (inactive)"}, {"smiles": "COC(=O)c1ccccc1Cl", "caspase-3/7 activation": "6.32% (inactive)"}, {"smiles": "NNC(=O)CCCCC(=O)NN", "caspase-3/7 activation": "1.5% (inactive)"}, {"smiles": "CCN1CCN(C(=O)N[C@@H](C(=O)N[C@@H]2C(=O)N3[C@@H]2SC(C)(C)[C@H]3C(=O)O)c2ccccc2)C(=O)C1=O", "caspase-3/7 activation": "-1.23% [at 42.5 µM] (inactive)"}, {"smiles": "C[C@@H](CN1CC(=O)NC(=O)C1)N1CC(=O)NC(=O)C1", "caspase-3/7 activation": "0.914% [at 42.5 µM] (inactive)"}, {"smiles": "O=C(O)Cc1c(Cl)ccc(Cl)c1Cl", "caspase-3/7 activation": "0.351% (inactive)"}, {"smiles": "CC(C)(C)C(=O)NCCCC(=O)O", "caspase-3/7 activation": "-1.05% [at 42.5 µM] (inactive)"}, {"smiles": "CCNC(=O)C(C)OC(=O)Nc1ccccc1", "note": "(stereo not given)", "caspase-3/7 activation": "0.0057% (inactive)"}, {"smiles": "CCCCc1ccc(Cl)cc1", "caspase-3/7 activation": "0.867% (inactive)"}, {"smiles": "OCCC(F)(F)C(F)(F)C(F)(F)C(F)(F)C(F)(F)C(F)(F)F", "caspase-3/7 activation": "0.0474% (inactive)"}, {"smiles": "N#CC1(N)CCCCC1", "caspase-3/7 activation": "-1.36% (inactive)"}, {"smiles": "CC/C=C\\CCOC(=O)c1ccccc1", "caspase-3/7 activation": "-1.31% (inactive)"}, {"smiles": "O=c1[nH]c(=O)c2cn[nH]c2[nH]1", "caspase-3/7 activation": "-1.02% (inactive)"}, {"smiles": "CSC(=O)c1cccc2nnsc12", "caspase-3/7 activation": "-0.0276% (inactive)"}, {"smiles": "CC(CN1CC(=O)NC(=O)C1)N1CC(=O)NC(=O)C1", "note": "(stereo not given)", "caspase-3/7 activation": "1.93% (inactive)"}, {"smiles": "Cc1ccc(N)nc1", "caspase-3/7 activation": "0.648% (inactive)"}, {"smiles": "CC/C=C/CCCCCCCCCCOC(C)=O", "caspase-3/7 activation": "1.96% (inactive)"}, {"smiles": "CC(C)(C)OC=O", "caspase-3/7 activation": "2.31% (inactive)"}, {"smiles": "C[n+]1ccccc1/C=N/O", "caspase-3/7 activation": "-0.572% [at 42.5 µM] (inactive)"}, {"smiles": "Cc1ccc(NC(N)=O)cc1", "caspase-3/7 activation": "-0.057% (inactive)"}, {"smiles": "CC(=O)Oc1ccc(C(C)=O)cc1", "caspase-3/7 activation": "0.0719% (inactive)"}, {"smiles": "CCCCOCCCC", "caspase-3/7 activation": "1.25% (inactive)"}, {"smiles": "CC(=O)SC[C@@H](C)C(=O)N1CCC[C@H]1C(=O)N[C@@H](Cc1ccccc1)C(=O)O", "caspase-3/7 activation": "-0.352% [at 42.5 µM] (inactive)"}, {"smiles": "CC(C)C(=O)Nc1cccc(C2CN3CCSC3=N2)c1", "note": "(stereo not given)", "caspase-3/7 activation": "-0.099% [at 42.5 µM] (inactive)"}, {"smiles": "CCCCCCCCCCCCCCCCN(C)C", "caspase-3/7 activation": "-0.483% [at 8.39 µM] (inactive)"}, {"smiles": "CN(C)CCc1c[nH]c2ccc(CS(=O)(=O)N3CCCC3)cc12", "caspase-3/7 activation": "0.851% [at 42.5 µM] (inactive)"}, {"smiles": "CCCCCCCCCCCCCC(=O)OCC", "caspase-3/7 activation": "1.29% (inactive)"}, {"smiles": "Cc1ccccc1OCC(=O)O", "caspase-3/7 activation": "0.153% (inactive)"}, {"smiles": "O=C1c2ccccc2C(=O)N1CO", "caspase-3/7 activation": "0.23% (inactive)"}, {"smiles": "C/C=C/C(=O)CCCC", "caspase-3/7 activation": "-0.683% (inactive)"}, {"smiles": "COc1cc2nc(N3CCN(C(=O)C4CCCO4)CC3)nc(N)c2cc1OC", "note": "(stereo not given)", "caspase-3/7 activation": "-4.41% [at 42.5 µM] (inactive)"}, {"smiles": "CCCCCCC(=O)c1ccccc1", "caspase-3/7 activation": "-0.0648% (inactive)"}, {"smiles": "CC(C)(C)NCC(O)COc1cccc2c1CCC(=O)N2", "note": "(stereo not given)", "caspase-3/7 activation": "0.513% [at 42.5 µM] (inactive)"}, {"smiles": "CCOC(=O)CC(C(C)=O)C(C)=O", "caspase-3/7 activation": "0.725% (inactive)"}, {"smiles": "CCC(C)(C)C", "caspase-3/7 activation": "-0.64% (inactive)"}]}]}
